Hit rate of the full screen: of about 330,000 compounds, about 7,700 (2.3%) were called active. About 26% were inconclusive and are not listed. The full list was thinned out, with actives kept by preference. A number with no mark means an inactive call. Calls come from the whole dose curve; as a rule, active = well fitted inhibition curve with a large enough effect; inconclusive = small, poorly fitted or top-dose-only effect, or effect the other way; inactive = flat fitted curve, though single readings scatter.
Test: qHTS screen for small molecules that inhibit ELG1-dependent DNA repair in human embryonic kidney (HEK293T) cells expressing luciferase-tagged ELG1; note: nearly all actives have a fitted effect of over 55% in size
Settings: HEK293T ELG1-luciferase reporter, luminescence, 16 h, DNA damage induced by 5-fluorouridine; series mostly up to 46.1 µM; activity change, negative = inhibition: at the top concentration
Text: NIH Molecular Libraries Probe Production Network [MLPCN] NIH Chemical Genomics Center [NCGC] MLPCN Grant: 1 R03 MH092164-01 Assay Provider: Kyungjae Myung, NHGRI, NIH Keywords: MLPCN, qHTS, NCGC, genotoxicity, cancer Assay Overview: Cancer cells divide rapidly compared to normal cells in the body. During cell division, cancer cells need to duplicate their genome by DNA replication. The failure of genome duplication leads to cancer cells' death. Therefore, inhibitors of DNA replication could specifically kill cancer cells. Based on this concept, many chemotherapeutic agents were developed and have been used to treat cancer patients. However, there are a limited number of agents available in the clinical setting, and some of those that do exist have low efficacy and severe side effects. Therefore, if we can find the compounds that effectively block DNA replication either by directly damaging DNA or by inhibiting other cellular mechanisms, the options for cancer treatment will be broadened. With this in mind, we developed a quantitative high-throughput ELG1-luciferase reporter gene assay. Small molecules that specifically block ELG1 function in response to DNA damage can be identified by monitoring the suppression of luciferase activity. Since ELG1 defines a pathway for repairing DNA damage, agents blocking ELG1 function can be used to sensitize cancer cells to chemotherapeutic agents whose mechanism of action involves the induction of DNA damage.
Assay Protocol Summary: For genotoxicity screening, 2,000 cells in 4 uL/well were dispensed into white, solid-bottom 1536-well plates using a solenoid-based dispenser. Following transfer of 1 uL 5-Fluorouridine and 23 nL compound or DMSO vehicle by a pin tool, the plates were incubated 16 hr at 37 °C and 5% CO2. 5 ul ONE-Glo (Promega) was then added to each plate and following a 30 min incubation at room temperature, luciferase activity was quantified on a ViewLux CCD-based plate reader.
% is set by controls: 0 for no effect and ±100 for the full control effect; potency is the fitted concentration of half-maximal effect.

| SMILES | activity change, negative = inhibition [%] | Potency |
| --- | --- | --- |
| CCN([C@H](CO)C(C)C)S(=O)(=O)c1ccccc1Br | 5.25 |  |
| CCOc1ccc(S(=O)(=O)Nc2ccc(S(=O)(=O)Nc3cc(OC)ccc3OC)cc2)cc1 | -0.956 |  |
| Cc1noc(/C=C/c2ccco2)c1S(=O)(=O)N1CCC(C(=O)Nc2ccc(Cl)cn2)CC1 |  | 5.8 µM (active) |
| COc1cc2c(cc1OC)CN(C(=O)c1cc(=O)c3ccccc3o1)CC2 |  | 8.2 µM (active) |
| COc1ccc(-c2cc(C(=O)N(C)CC(=O)Nc3ccccc3Cl)c3ccccc3n2)cc1OC |  | 2.06 µM (active) |
| COc1ccccc1-c1nnc2n1N=C(c1ccc(OC(F)F)c(OCC3CC3)c1)CS2 | 8.85 |  |
| Cc1nnc(N/N=C/C2CC=CCC2)[nH]c1=O (stereo not drawn) | 8.5 |  |
| O=C(Nc1ccccc1Cl)Nn1cnnc1 | 0.688 |  |
| CCn1cc(C(=O)NCC2COc3ccccc3O2)c2cc(OC)c(OC)cc2c1=O (stereo not drawn) |  | 14.6 µM (active) |
| COc1ccc(OC)c(NC(=O)COC(=O)Cc2ccsc2)c1 | -0.0729 |  |
| O=C(CNC(=O)c1n[nH]c2ccccc12)Nc1cc(Cl)ccc1Cl | 2.2 |  |
| Cc1ccc(Nc2nc(N3CCOCC3)nc(N3CCOCC3)n2)cc1Cl |  | 0.651 µM (active) |
| C=CC[C@H](CC(=O)NCCO)C(=O)N[C@@H](COC(=O)[C@@H](CC=C)Cc1ccc(F)cc1)Cc1c[nH]c2ccccc12 | -27.5 |  |
| CCOC(=O)C1CCN(Cc2c(C(=O)N3CCOCC3)nc3c(C)cccn23)CC1 | -5.05 |  |
| Cc1nn(Cc2ccccc2)c(C)c1CNC(=O)c1ccc(F)c(S(=O)(=O)N2CCOCC2)c1 | -0.807 |  |
| COc1ccc(S(=O)(=O)N2CCCCC2)cc1Br | 13.4 |  |
| O=C(CN1CCc2ccccc2C1)Nc1cccc(S(=O)(=O)N2CCOCC2)c1 | -1.35 |  |
| CC(C#N)(NC(=O)CN1CCN(S(=O)(=O)c2cc(C(F)(F)F)ccc2Cl)CC1)C1CC1 (stereo not drawn) | 2.4 |  |
| Cc1c2cnn(CC(=O)NCc3ccccn3)c(=O)c2c(C)n1Cc1ccc(Cl)cc1 | -19.6 |  |
| CCOC(=O)c1c(-c2ccc(-c3ccccc3)cc2)csc1NC(=O)CCC(=O)O | -0.959 |  |
| NC(=O)c1cc(-c2cccnc2)nc2ccc(Br)cc12 | -0.487 |  |
| C=CCCC(=O)Nc1nc(C)c(-c2csc(Nc3ccc(Cl)cc3)n2)s1 |  | 18.4 µM (active) |
| Nc1ncnc2c1ncn2[C@@H]1O[C@H](CNCc2cccn2-c2nccs2)[C@@H](O)[C@H]1O | 17.2 |  |
| O=C(CSc1c2c(nc3ccc(Cl)cc13)CCCC2)NCc1ccco1 | -16.2 |  |
| CCOc1ccc(CCNC(=O)COC(=O)c2ccc(F)c(S(=O)(=O)N3CCOCC3)c2)cc1OCC | 5.86 |  |

| SMILES | activity change, negative = inhibition [%] | Potency |
| --- | --- | --- |
| COc1cccc(CNC(=O)CN2C(=O)NC(Cc3ccccc3)(c3ccccc3)C2=O)c1 (stereo not drawn) | -5.01 |  |
| O=C(Cc1ccc([N+](=O)[O-])cc1)Nc1ccc(C(=O)N2CCOCC2)cc1 | -15 |  |
| COc1cc(-c2n[nH]c(=S)n2Cc2ccccc2)cc(OC)c1OC | -2.15 |  |
| CCOc1ccccc1Nc1nnc(SCC(=O)NCC2CCCO2)s1 (stereo not drawn) | -7.85 |  |
| CCOC(=O)CC1(NC(=O)c2cc(COc3cncc(Cl)c3)on2)CCCCC1 | -8.66 |  |
| COc1ccc(S(=O)(=O)N2CN(CCc3ccc(OC)c(OC)c3)c3nc4ccccc4nc32)cc1 | -17.5 |  |
| CC1Cc2ccccc2N1S(=O)(=O)c1cccc(C(=O)NCC(c2ccco2)N2CCCC2)c1 (stereo not drawn) | 1.24 |  |
| O=C(COC(=O)c1ccc([N+](=O)[O-])o1)NC12CC3CC(CC(C3)C1)C2 | 9.39 |  |
| CCNC(=O)NC(=O)C(C)OC(=O)C1CCN(S(=O)(=O)c2ccccc2F)CC1 (stereo not drawn) | 16 |  |
| CNS(=O)(=O)c1cccc(C(=O)OCC(=O)N2c3ccccc3NC(=O)C2(C)C)c1 | 2.59 |  |
| CC(CC(=O)Nc1cc(C(F)(F)F)ccc1Cl)c1ccccc1 (stereo not drawn) | -11.4 |  |
| O=C(CNC(=O)c1cccs1)N/N=C/c1cccc(Br)c1 | 5.85 |  |
| COc1ccc(-c2c(C)cc3oc(=O)cc(-c4ccccc4)c3c2C)cc1OC | -11.1 |  |
| COc1ccc(CCC(=O)N2CCN(S(=O)(=O)c3ccc(OC)cc3)CC2)cc1 | -5.8 |  |
| O=C(NCCN1CCOCC1)c1cccc(S(=O)(=O)Nc2ccc(F)cc2)c1 | 4.32 |  |
| CCC(C)(C)n1nnnc1C(c1cccs1)N1CCN(c2nc3ccccc3s2)CC1 (stereo not drawn) |  | 20.6 µM (active) |
| CC1(C)CC(=O)C=C(c2cccc3c2Oc2ccccc2S3)C1 | 13 |  |
| COCC(C)n1c(SCC(=O)NC2CCCCC2C)nc2ccccc2c1=O (stereo not drawn) | -8.42 |  |
| Nc1cc(N)nc(SCC(=O)Nc2cccc(S(=O)(=O)N3CCCCC3)c2)n1 | -0.272 |  |
| Cn1c(=O)c2c(ncn2CCc2ccccc2)n(C)c1=O | 8.66 |  |
| COC(=O)COc1ccc2oc(=O)cc(C)c2c1 | 5.41 |  |
| COc1ccc(CCNC(=O)CCc2cn(C)c3ccccc23)c(OC)c1 | -7.21 |  |
| COc1cccc(NC(=O)CCc2nnc3ccc(N4CCC(C)CC4)nn23)c1 | -10.8 |  |
| Cc1ccc(CN2CC(C(=O)NNC(=O)Cn3ccc(C(F)(F)F)n3)CC2=O)cc1 (stereo not drawn) | -0.475 |  |
| COc1cc(CN2CCN(Cc3ccc(C)cc3)CC2)c([N+](=O)[O-])cc1OC |  | 20.6 µM (active) |

| SMILES | activity change, negative = inhibition [%] | Potency |
| --- | --- | --- |
| Nc1ncnc2c1ncn2[C@@H]1O[C@H](CNS(=O)(=O)c2ccc(-c3ccno3)s2)[C@@H](O)[C@H]1O | 12.8 |  |
| O=c1ccc(S(=O)(=O)N2CCCC2)cn1Cc1nc(-c2ccccc2)no1 | -15.5 |  |
| CC(=O)NCCC(=O)Nc1cc(S(=O)(=O)N2CCCCC2)ccc1Oc1cccc(C)c1 | 21 |  |
| COc1ccccc1C(=O)Nc1ccc(C)c(S(=O)(=O)N2CCCCC2)c1 |  | 4.11 µM (active) |
| Cc1nc(N2CCN(c3ccccn3)CC2)c2c(C)c(C(=O)Nc3ccc(F)c(Cl)c3)sc2n1 |  | 3.26 µM (active) |
| Cc1ccnc(N2CCCC(C(=O)Nc3cc(F)ccc3C)C2)n1 (stereo not drawn) | -12.3 |  |
| COCCCNc1nc2c(-c3cccc(C(F)(F)F)c3)nnn2c2ccccc12 | 10.1 |  |
| CC1Oc2ccccc2N(Cc2cccnc2)C1=O (stereo not drawn) | 3.27 |  |
| COc1ccccc1C(=O)NCC(=O)OCC(=O)Nc1nnc(-c2ccccc2)o1 | 18.9 |  |
| CCOc1ncccc1C(=O)OCC(=O)c1c[nH]c2ccccc12 | 8.6 |  |
| COc1ccc(CN2C3CCCC2CC(NC(=O)c2cccc(F)c2)C3)cc1 (stereo not drawn) | 7.95 |  |
| CCOc1ccc(N(CC)S(=O)(=O)c2cccc3nsnc23)cc1 | -15.1 |  |
| COc1cc(OC)cc(C(=O)NC2CCN(C(=O)N3c4ccccc4Sc4ccccc43)CC2)c1 |  | 13 µM (active) |
| COc1ccc2oc(=O)cc(CN3CCOCC3)c2c1 | 0 |  |
| CC(C)CCn1c(=O)c2c(nc3n2CCCN3Cc2ccccc2)n(C)c1=O | -15.5 |  |
| Cc1cc(C)cc(NC(=O)CCN2C(=O)c3ccccc3C2=O)c1 | -4.22 |  |
| Cc1nc(-c2ccc(F)cc2)c(CC(=O)Nc2cccc(S(=O)(=O)N3CCOCC3)c2)s1 | -9.34 |  |
| COc1ccc(CNc2ncnc3ccccc23)cc1 |  | 2.59 µM (active) |
| CC(=O)Nc1ccc(-c2csc(NC(=O)Nc3ccccc3)n2)cc1 |  | 7.3 µM (active) |
| Cc1nn(-c2ccccc2)c2c1c(C)c(CCC(=O)NCC1CCCO1)c(=O)n2C (stereo not drawn) | -27.6 |  |
| Cc1ccc(S(=O)(=O)NCc2ccc(C(=O)NC3CCC(C)CC3)cc2)cc1 (stereo not drawn) | 0.703 |  |
| CCCCNc1nc2c(c(=O)[nH]c(=O)n2C)n1CCOc1ccccc1 | -13.5 |  |
| COc1cccc(C2CC(c3ccccc3)=NN2S(=O)(=O)c2ccccc2)c1OC (stereo not drawn) | -10.5 |  |
| C[C@H](CO)N1C[C@H](C)[C@@H](CN(C)Cc2ccc(-c3ccccc3)cc2)Oc2ccc(NC(=O)Cn3cnnn3)cc2C1=O | -17.5 |  |
| CCOc1ccc(C(=O)Nc2ccc(S(=O)(=O)NCC3CCCO3)cc2)cc1OCC (stereo not drawn) | -11.3 |  |

| SMILES | activity change, negative = inhibition [%] | Potency |
| --- | --- | --- |
| Nc1c(Cl)cc(-c2csc(N3CCCC3c3nc4cc(Cl)c(Cl)cc4n3CCOCCO)n2)cc1Cl (stereo not drawn) | -9.47 |  |
| O=C(O)c1ccccc1C(=O)Nc1nc(-c2ccccc2)cs1 | 10.9 |  |
| O=C1c2ccccc2[C@@H]2C[C@@H](O)[C@H](Nc3ccccc3Cl)CCN12 | -12.1 |  |
| CC(C)N(C(=O)[C@H]1C[C@H](CC(=O)NCCC2=CCCCC2)C(=O)N2CCc3c([nH]c4cc(CCC(=O)N(C)C)ccc34)[C@]12C)C(C)C | -10.1 |  |
| O=[N+]([O-])c1ccc(O)c(/C=N/Nc2ccccc2[N+](=O)[O-])c1 |  | 18.3 µM (active) |
| COc1ccc(-c2cc(C(F)(F)F)nc(SCC(=O)Nc3ccc4c(c3)OCO4)n2)cc1OC | -18.9 |  |
| Cn1c(-c2sc3cc(C(F)(F)F)cnc3c2-c2ccccc2)n[nH]c1=S | -13.7 |  |
| Cn1c(=O)c2c(nc(NCc3ccccc3)n2CC(N)=O)n(C)c1=O | -6.05 |  |
| CCOC(=O)CNC(=O)CSc1ccc2nnc(-c3cccnc3)n2n1 | 18.4 |  |
| O=[N+]([O-])c1ccc(N2CCN(c3ccc(O)cc3)CC2)c(Cl)c1 |  | 23.1 µM (active) |
| CN(C)CCNC(=O)Cc1ccc([N+](=O)[O-])cc1 | 15.5 |  |
| COC(=O)c1c(NC(=O)C2CC(C)=C(C)CC2C(=O)O)sc2c1CCCCC2 (stereo not drawn) | -0.0644 |  |
| O=C(CSc1ccccc1)Nc1cccc(S(=O)(=O)N2CCCCC2)c1 | 1.06 |  |
| CC(=O)NC(Cc1c[nH]c2ccccc12)C(=O)O (stereo not drawn) | -11 |  |
| Cc1nc(/N=C(\N)NC(=O)NC2CCCCC2)nc2ccccc12 |  | 9.2 µM (active) |
| O=c1c2c(ncn1Cc1ccccc1)nc1n2CCC1 | 2.62 |  |
| CC(C)c1ccc2oc(=O)cc(CN3CCN(Cc4ccccc4)CC3)c2c1 | -6.46 |  |
| COc1cccc(/C=N/Nc2cc(C)nc(-c3ccccc3O)n2)c1O |  | 5.8 µM (active) |
| Cc1sc2ncnc(SCC(=O)Nc3ccc(CN4CCCC4)cc3)c2c1C | -2.86 |  |
| CC1(c2ccccc2)NC(=O)N(CC(=O)N2CC(=O)Nc3ccccc32)C1=O (stereo not drawn) | 24.4 |  |
| Cc1ccc(C)c(S(=O)(=O)N2CCN(c3ncnc4sccc34)CC2)c1 |  | 1.83 µM (active) |
| CC(=O)Nc1cccc(Nc2nc(-c3cccs3)nc3ccccc23)c1 |  | 16.4 µM (active) |
| CCOc1ccc(CC(=O)NCCS(=O)(=O)N2CCN(c3ccccc3)CC2)cc1 | -28.2 |  |
